According to PubChem BioAssay AID1259415 (National Center for Advancing Translational Sciences (NCATS), 2018):
Hit rate of the full screen: of about 410,000 compounds, about 18,000 (4.4%) were called active. About 7% were inconclusive and are not listed. The sample holds actives, similar compounds and a random draw of the others, so the mix is not that of the screen. Values without a mark were called inactive. No stated cut-off is given here; in the data, active means activity change below about -60%; inconclusive means no clear call, values can overlap the other calls; inactive means above about -39%.

Assay: qHTS Assay for inhibitors of the human cytomegalovirus (HCMV)
Conditions: HFF cells, HCMV-luciferase reporter, 72 h; at 57.5 µM; active compounds read low
How it was run: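 Steps: HFFs plated, 16 h 37C; compounds added; HCMV-luciferase added to MOI 1 PFU/cell; 72 h 37C; OneGlo reagent, 5 min room temperature; luminescence read, normalized to controls.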
On the % scale 0 is the no-effect control and ±100 the full control effect.

Row | Compound | activity change, negative = inhibition
1 | c1ccc2c(C[n+]3csc4ccccc43)cccc2c1 | 91.5%
2 | COc1cccc(C2C(C(=O)Nc3ccc(C)cc3C)=C(C)Nc3c(C(=O)Nc4ccccc4)cnn32)c1 (configuration not stated) | -31.3%
3 | CN1C(=O)c2ccccc2Sc2ccc(NC(=O)Cc3ccc(Cl)cc3)cc21 | -23.7%
4 | COc1ccc(C(CCN(Cc2ccc(OC)c(OC)c2)C(=O)CCl)c2ccccc2)cc1 (configuration not stated) | -91.8% (active)
5 | CCC(=O)N1CCc2cc(S(=O)(=O)NC(CC(C)C)C(=O)NCCc3cccc(C)c3)ccc21 (configuration not stated) | -11.4%
6 | COc1ccc(NC(=O)C2CCN(c3ccc(Sc4ccc(C)cc4)nn3)CC2)c(OC)c1 | 11.3%
7 | COc1ccccc1NC(=O)C1=C(C)Nc2nc(SCC(=O)c3ccc(C)cc3)nn2C1c1ccccc1C (configuration not stated) | -1.97%
8 | Cc1ncn2cc(-c3ccc(Cl)cc3Cl)[nH]c(=O)c12 | -32.3%
9 | CCNC(=O)C1CCCN(C(=O)c2cc(F)ccc2C)CC1 (configuration not stated) | -4.35%
10 | O=c1c2ccccc2nc(/C=C/c2ccc(F)cc2)n1-c1ccccc1O | -99.8% (active)
11 | COCCNC(=O)CSc1c(C)cnc2c1c(=O)n(C)c(=O)n2C | 8.83%
12 | COc1ccccc1CC(=O)Nc1ccc(S(=O)(=O)N2CCCC2)cc1 | -14.7%
13 | Cc1ccc(C2NC(C(=O)O)CS2)cc1 (configuration not stated) | -64.5% (active)
14 | CCN1C(=O)c2ccccc2Sc2ccc(NC(=O)Cc3ccc(OC)cc3)cc21 | 11.2%
15 | O=C(OCc1ccccc1)c1ccc(O)cc1 | 17.9%
16 | COc1ccc(N2CCN(C(=O)CCSCc3ccccc3F)CC2)cc1 | -16.4%
17 | COc1cccc(N(C(=O)C2COc3ccccc3O2)C(C(=O)NC2CCCCC2)c2ccc(O)cc2)c1 (configuration not stated) | -15.7%
18 | Cc1ccc(Cn2nnc3c(=O)[nH]c(C4CCN(S(=O)(=O)/C=C/c5ccccc5)CC4)nc32)cc1 | 48.5%
19 | CCOC(=O)N1CCC(NC(=O)C(NS(=O)(=O)c2ccc3c(c2)CCN3C(=O)CC)C(C)C)CC1 (configuration not stated) | 1.92%
20 | Cc1cc2c(cc3c(SCc4cccc(Cl)c4)nnc(C)n32)o1 | 4.43%
21 | CCOc1ccc(C2CC(=O)c3c([nH]c(C(=O)OCc4ccccc4)c3C)C2)cc1 (configuration not stated) | -87.7% (active)

Row | Compound | activity change, negative = inhibition
22 | O=C(Cn1ncc2c3ccccc3n(Cc3ccccc3)c2c1=O)NC1CCCCCC1 | 12.7%
23 | CC(C)[C@@H](NC(=O)OC(C)(C)C)C(=O)NCC1CCC(C(=O)N[C@@H](Cc2ccccc2)C(=O)O)CC1 (some centres not stated) | -17.7%
24 | Clc1ccc(CSc2nncn3c2cc2occc23)cc1 | -20.2%
25 | O=Cc1c(N2CCN(c3cccc(Cl)c3)CC2)nc2ccccn2c1=O | -31.6%
26 | COc1cccc(NC(=O)Cn2c(=O)cc(C)c3c(C)nn(-c4cccc(F)c4)c32)c1 | 2.05%
27 | CC(C)(C)N1C(=O)c2c(C(=O)OCc3ccccc3)[nH]c(-c3ccccc3)c2C1=O | -12.2%
28 | COc1ccc(C(=O)CSc2c(C(C)C)cnc3c2c(=O)n(C)c(=O)n3C)cc1 | 8.98%
29 | CC(=O)c1ccc(NC(=O)c2nc(-c3ccc(C)cc3)n3c2CCCCC3)cc1 | -8.98%
30 | O=[N+]([O-])c1ccc(NCCCO)c(C(F)(F)F)c1 | -8.02%
31 | Cc1ccc(-n2c3nc(=O)[nH]c(=O)c-3cc3c(Cl)cccc32)cc1 | -14.6%
32 | Cn1nnnc1SCC(=O)Nc1cccc(S(=O)(=O)N2CCCCC2)c1 | -105% (active)
33 | CCN(Cc1ccccc1)Cc1c(O)ccc2c(=O)c(-c3ccc(Cl)cc3Cl)coc12 | 1.81%
34 | COC(=O)c1ccc2c(c1)S(=O)(=O)NC2C (configuration not stated) | 24.6%
35 | Cc1nn(-c2ccccc2)c(Cl)c1/C=N/NC(=O)c1nn(C)cc1[N+](=O)[O-] | -99% (active)
36 | COc1ccc(-n2nc3c(c2NC(=O)Cc2cccc(C)c2)CS(=O)C3)cc1 (configuration not stated) | 0.139%
37 | Cc1nn(-c2ccc(N3CCCCC3)nn2)c(C)c1CCC(=O)NCc1ccc(F)cc1 | -11.9%
38 | Cn1c(CCC(=O)OCC(=O)NCc2ccccc2Cl)nc(=O)c2ccccc21 | 14.9%
39 | C/C(=N\Nc1nc(N2CCOCC2)nc(N2CCOCC2)n1)c1ccc([N+](=O)[O-])cc1 | -66% (active)
40 | COCCn1c(SCC(=O)c2cc(C)ccc2C)nc2cc(C(=O)NC3CCCC3)ccc2c1=O | -4.52%
41 | Cc1cc(C)cc(OCC(=O)OCC(=O)NC2CCCC2)c1 | 0%
42 | Cc1ccccc1Cn1c2ccccc2c2cnn(CC(=O)NCc3ccco3)c(=O)c21 | -95.6% (active)

Row | Compound | activity change, negative = inhibition
43 | COc1cc(/C=C/CNC[C@H]2O[C@@H](n3cnc(C(N)=O)n3)[C@H](O)[C@@H]2O)ccc1O | -3.95%
44 | COc1ccc(C(C[N+](=O)[O-])n2nc(C)cc2C)cc1 (configuration not stated) | -11%
45 | CN1CCN(C(=O)CCc2ncc(C(F)(F)F)cc2Cl)CC1 | -28.5%
46 | COc1ccc(CNC(=O)Cn2nnc(-c3ccc(S(C)(=O)=O)cc3)n2)cc1 | 21.5%
47 | CC1=CC(=Cc2sc3ccccc3[n+]2C)C=C(C)O1 | -100% (active)
48 | Cc1ccc(-c2nnc3c4ccccc4c(C)nn23)cc1NC(=O)c1cccc(Br)c1 | 35.9%
49 | Cc1ccc(Cl)cc1N1CCN(C(=O)c2cccn3c(=O)c4cc(Cl)ccc4nc23)CC1 | -4.38%
50 | Cc1ccc(CNS(=O)(=O)c2ccc(C(=O)N(C)C)s2)cc1 | 1.6%
51 | Cc1ccc(C(C)C)cc1OCCN1CCCC1 | 2.84%
52 | CCOc1ccc(NCCC(=O)c2ccc3c(c2)OCO3)cc1 | -3.98%
53 | CCN(CC)c1ccc(/C=N/NC(=O)CNC(=O)c2cccs2)cc1 | -20%
54 | Cc1c(NC(=O)C(C)Oc2cccc(Cl)c2)c(=O)n(-c2ccccc2)n1C (configuration not stated) | -25%
55 | O=C(CN1CCN(c2ccc(Cl)cc2)CC1)NCc1cccs1 | -26.2%
56 | COC(=O)CN1C(=O)CSc2ccc(S(=O)(=O)Nc3cc(C)ccc3C)cc21 | -71.2% (active)
57 | CCOc1ccc(CCNC(=O)CN(c2ccc(C)cc2)S(=O)(=O)N(C)C)cc1OCC | -14.8%
58 | Cc1cccc(Cn2c(CN3CCC(C(=O)NCc4ccccc4Cl)CC3)cc3ccccc32)c1 | -4.28%
59 | CCc1ccc(NC(=O)CSc2nc3c([nH]c4ccccc43)c(=O)n2-c2cccc(OC)c2)cc1 | 20.7%
60 | CC(C)(C)C1CCc2c(sc3nc(SCC(N)=O)nc(N)c23)C1 (configuration not stated) | -100% (active)
61 | CC1=CC(C)(C)NC(=S)N1NC(=O)c1ccccc1Cl | 38.2%
62 | Cc1ccccc1N(C(=O)CNC(=O)c1cccs1)C(C(=O)NC1CCCC1)c1ccncc1 (configuration not stated) | 62.4%
63 | COc1cccc(C(O)c2nc(-c3ccc(C)c(C)c3)cs2)c1 (configuration not stated) | -60.7% (active)

Row | Compound | activity change, negative = inhibition
64 | CCOC(=O)c1c(N)n(-c2cccc(C)c2C)c2nc3ccccc3nc12 | 3.84%
65 | CCCCCOc1ccc(CSC2=NCCN2)cc1[N+](=O)[O-] | 9.19%
66 | O=C(OCCOc1ccccc1Cl)c1cc(S(=O)(=O)N2CCCCC2)ccc1N1CCOCC1 | -69.8% (active)
67 | Cc1ccc(-c2cc(C(=O)Oc3ccccc3Cl)no2)cc1C | 81.2%
68 | O=C(COc1ccc2ccc(=O)oc2c1)NCC(O)c1ccccc1 (configuration not stated) | -6.86%
69 | COc1cc(Cl)c(NC(=O)CC(C)S(=O)(=O)c2cc3c(cc2C)NC(=O)CO3)c(OC)c1 (configuration not stated) | -4.28%
70 | CCOC(=O)C1CCN(c2ncnc3c2c(-c2ccccc2)cn3-c2cccc(C)c2)CC1 | -35.2%
71 | CCN(C(=O)COC(=O)c1c(C)nn(-c2ccccc2)c1Cl)c1c(N)n(Cc2ccccc2)c(=O)[nH]c1=O | -3.2%
72 | COC(=O)[C@@H]1[C@@H](CO)[C@@H]2Cn3c(cccc3=O)[C@H]1N2CC1CCCC1 | 13.6%
73 | CCOC(=O)c1c(C)[nH]c(C)c1S(=O)(=O)N(C)CC(=O)N1CCN(c2ccccc2)CC1 | -3.36%
74 | Cc1ccc(-n2c(=O)c3cccnc3n2CC(=O)Nc2ccccc2C(F)(F)F)cc1C | -5.4%
75 | COc1ccc(C(F)(F)F)cc1N/C=C\c1nnnn1-c1ccc(C)cc1 | 34.7%
76 | CN(C)c1ccc(NC(=S)N(CCc2ccccc2)C2CC(=O)N(c3c(Cl)cccc3Cl)C2=O)cc1 (configuration not stated) | -21.4%
77 | CC1CCN(S(=O)(=O)c2ccc3c(c2)N(CC(=O)NCc2ccccc2Cl)C(=O)CO3)CC1 | 15.7%
78 | O=C(NNc1ccccc1Cl)C(O)(c1cccc(C(F)(F)F)c1)c1cccc(C(F)(F)F)c1 | -100% (active)
79 | C[C@@H]1Cn2cnc(C(=O)Nc3ccc(CNC(=O)OC(C)(C)C)cc3)c2C(=O)N1 | -101% (active)
80 | CCOC(=O)c1ccc(NC(=S)N2CCN(c3ccccn3)CC2)cc1 | 0.324%
81 | COc1cccc(NC(=O)C(=O)NCC(c2ccc3c(c2)OCO3)N2CCN(C)CC2)c1 (configuration not stated) | 44%
82 | Cc1ccc(S(=O)(=O)Oc2ccc(/C=N/NC(=O)c3c(Cl)cnn3C)cc2)cc1 | 22%
